# Test results taken from PubChem BioAssay (NCI).
# About 83,000 compounds went through this panel and 20% of them were active in at least one assay; those are over-represented in the sample as a whole.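 In brief: 96-well plates, 48 h treatment, single concentration, percent growth endpoint.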 A number with no mark means an inactive call. The source made the active and inactive calls. Rule for the calls: active = growth percent below 10; inactive = the rest.
# Legend:
# Assay in all cases: NCI-60 one-dose screen, 48 h (100 = growth as untreated, 0 = no growth, -100 = all killed)
# Details in all cases: 10 µM unless noted
# DU-145 prostate = system: DU-145 prostate
# MALME-3M melanoma = system: MALME-3M melanoma
# MDA-MB-231 breast = system: MDA-MB-231 breast
# RXF 393 renal = system: RXF 393 renal
# SF-268 CNS = system: SF-268 CNS
# SF-295 CNS = system: SF-295 CNS
# SF-539 CNS = system: SF-539 CNS
# M14 melanoma = system: M14 melanoma
# HCT-15 colon = system: HCT-15 colon
# HT29 colon = system: HT29 colon
# SNB-75 CNS = system: SNB-75 CNS
# SNB-19 CNS = system: SNB-19 CNS
# U251 CNS = system: U251 CNS
# SK-MEL-5 melanoma = system: SK-MEL-5 melanoma
# UACC-62 melanoma = system: UACC-62 melanoma
# LOX IMVI melanoma = system: LOX IMVI melanoma
# SK-MEL-28 melanoma = system: SK-MEL-28 melanoma
# K-562 leukemia = system: K-562 leukemia
# UACC-257 melanoma = system: UACC-257 melanoma
# PC-3 prostate = system: PC-3 prostate
SMILES,growth (DU-145 prostate),growth (MALME-3M melanoma),growth (MDA-MB-231 breast),growth (RXF 393 renal),growth (SF-268 CNS),growth (SF-295 CNS),growth (SF-539 CNS),growth (M14 melanoma),growth (HCT-15 colon),growth (HT29 colon),growth (SNB-75 CNS),growth (SNB-19 CNS),growth (U251 CNS),growth (SK-MEL-5 melanoma),growth (UACC-62 melanoma),growth (LOX IMVI melanoma),growth (SK-MEL-28 melanoma),growth (K-562 leukemia),growth (UACC-257 melanoma),growth (PC-3 prostate)
Cc1ccc(OCC(=O)Nc2ccc(Oc3ccccc3)cc2)c([N+](=O)[O-])n1,90.4%,87.7%,85.4%,66.1%,86.5%,89.5%,78.3%,74.7%,95.2%,95%,78.8%,58.7%,85%,44.2%,60.9%,89.6%,111%,,,
CN(C)CCCN=c1cc2c(=O)n(CCCN(C)C)c(=O)c3c(NCCCN(C)C)cc4c(O)n(CCCN(C)C)c(=O)c1c4c3-2,-40.7% (active),,-0.632% (active),-68.3% (active),1.31% (active),-34.8% (active),-23% (active),,13.7%,-42.2% (active),-66.9% (active),10.7%,3.63% (active),-82.4% (active),-49.3% (active),-42.3% (active),-48.6% (active),6.48% (active),-27.3% (active),12.1%
COc1ccc(-c2ccc(O)c(C(=O)/C=C/c3cc(OC)c(OC)c(OC)c3)c2)cc1,83.7%,,85.6%,94.5%,79.6%,92.4%,96.8%,93.6%,76.6%,75%,96.9%,99.4%,78%,71.7%,67.1%,62.5%,104%,56.5%,86.6%,61.8%
CCOC(=O)CCC(=O)O[C@H]1[C@H](O[C@@H]2[C@@H](C)[C@H](O[C@H]3C[C@@](C)(OC)[C@@H](O)[C@H](C)O3)[C@@H](C)C(=O)O[C@H](CC)[C@@](C)(O)[C@H](O)[C@@H](C)C(=O)[C@H](C)C[C@@]2(C)O)O[C@H](C)C[C@@H]1N(C)C,119%,99.4%,106%,110%,115%,104%,101%,,98.1%,102%,91.5%,112%,101%,104%,102%,102%,117%,,113%,92.6%
O=Nc1c2cccnc2n2nnc3ccc(Cl)cc3c12,-10.6% (active),23.7%,13.9%,,48.7%,90.3%,91.4%,81.5%,24.5%,8.1% (active),63.4%,89.8%,50.6%,96.2%,73.5%,26.6%,28.3%,,28.6%,-26.9% (active)
CC1C(C)N(C(=O)CCl)c2ccccc2N1C(=O)CCl (stereo not drawn),-94.9% (active),,-53.8% (active),-53.9% (active),-77.9% (active),-66.7% (active),-94.8% (active),-81.8% (active),-83.4% (active),-73.5% (active),-99.4% (active),8.21% (active),-93.4% (active),-70.4% (active),-76.8% (active),-81.2% (active),-45.9% (active),-0.205% (active),-70.3% (active),-36.6% (active)
CC[C@@H](C)/C=C(C)/C=C/C(O)=C1\C(=O)N[C@@H](Cc2ccc(OC(=O)[C@@](OC)(c3ccccc3)C(F)(F)F)cc2)C1=O,73.2%,,89.5%,109%,61.9%,74.2%,114%,97%,102%,114%,101%,96.6%,83.9%,110%,98.9%,50.3%,103%,9.3% (active),94%,37.3%
C[C@]12CC[C@H](O)CC1=CC[C@@H]1[C@@H]2CC[C@]2(C)C(c3cccnc3)=CC[C@@H]12,90.6%,70.8%,85.1%,,79.5%,42%,31.8%,71%,56.8%,24%,52.4%,72.7%,67%,25.9%,53.2%,74.5%,33.8%,,,
O=[N+]([O-])c1ccc(N=Nc2c(Cl)cc(O)cc2Cl)cc1,11.1%,,-35.6% (active),7.36% (active),-5.79% (active),-55.6% (active),-2.1% (active),-30% (active),-25.7% (active),8.53% (active),-10.4% (active),20.1%,10%,-58.7% (active),-44.1% (active),-12.7% (active),5.72% (active),1.93% (active),-21.5% (active),8.4% (active)
COC(=O)[C@H]1[C@H]2C[C@@H]3c4[nH]c5cc(OC)ccc5c4CCN3C[C@H]2C[C@@H](OC(=O)/C=C/c2cc(OC)c(OC)c(OC)c2)[C@@H]1OC,40.8%,,65.1%,61%,68.6%,14.6%,71.8%,71.5%,39.9%,-66.1% (active),47.2%,49.9%,17.4%,,87.4%,26.8%,109%,-2.87% (active),85%,44.6%
CC(=O)O[C@H]1CC[C@@]2(C)C(=CC[C@@H]3[C@@H]2CC[C@]2(C)C(c4cccnc4)=CC[C@@H]32)C1,94.9%,72.6%,86.3%,,76.4%,43.3%,28.7%,72.7%,51.4%,22.1%,51%,72.3%,53%,20.9%,44.1%,63.4%,44.4%,,,
CC[C@@H](C)/C=C(C)/C=C/C(=O)c1c(O)c(-c2ccc(O)cc2)cn(OC2CC(=O)CCC(C)OC(=O)CC2O)c1=O (stereo partly drawn),4.8% (active),,42.6%,33.6%,-7.36% (active),-22% (active),-4.57% (active),,26.8%,29.5%,18%,22.9%,11.1%,-22.7% (active),-13.1% (active),2.2% (active),34%,13.8%,-2.46% (active),34%
O=c1c2c(=NCCCN3CCCC3)cc3c(=O)n(CCCN4CCCC4)c(=O)c4c(NCCCN5CCCC5)cc(c(O)n1CCCN1CCCC1)c2c4-3,-16.1% (active),,-9.58% (active),-67.6% (active),-7.1% (active),-42.5% (active),-32.6% (active),-63.1% (active),12.9%,-7.75% (active),-83.1% (active),7.13% (active),1.98% (active),-66% (active),-52.2% (active),-7.8% (active),-42.3% (active),6.04% (active),-29.8% (active),11.7%
O=C1Nc2ccc(C(=O)O)c(O)c2C1=O,111%,,113%,116%,104%,108%,94.4%,107%,110%,117%,103%,107%,106%,104%,101%,54.5%,111%,107%,117%,95.7%
N#CC1c2ccccc2C=CN1C(=O)N(c1ccccc1)c1ccccc1 (stereo not drawn),42.9%,,70.6%,2.13% (active),79.6%,67.7%,109%,,,57.2%,68.6%,98.5%,57.4%,65.4%,61.2%,35.6%,67%,5.35% (active),-1.11% (active),60%
Cn1c(=O)c2[nH]c(=S)n(Cc3ccccc3)c2n(C)c1=O,105%,,101%,120%,95.8%,118%,93.8%,99.7%,102%,111%,84.9%,99.1%,110%,102%,91.8%,88.1%,122%,84.6%,90.4%,98.2%
c1ccc(-c2oc(-c3ccccc3)c3ccccc23)cc1,90.3%,,91%,116%,102%,102%,104%,110%,108%,118%,110%,105%,98.9%,104%,98.6%,88.5%,125%,86.5%,108%,82.8%
